Laboratory results published in PubChem BioAssay (Tox21).
Records with an inconclusive call do not appear. Values without a mark were called inactive. Calls of active or inactive are those of the source. Calls follow the shape of the full dose curve.

Experiment: qHTS assay for small molecule agonists of the antioxidant response element (ARE) signaling pathway - cell viability counter screen (AID 743203); also: nearly all actives have a fitted effect of over 55% in size
Conditions: ARE-bla HepG2 viability, CellTiter-Glo luminescence, 16 h; series mostly up to 73.3 µM; viability change, negative = cytotoxic: at the top concentration
From the text: National Center for Advancing Translational Sciences [NCATS]
NIH Chemical Genomics Center [NCGC]
U.S. Environmental Protection Agency [EPA]
National Institutes of Environmental Health Sciences [NIEHS]
National Toxicology Program [NTP]
U.S. Food and Drug Administration [FDA]
Oxidative stress has been implicated in the pathogenesis of a variety of diseases ranging from cancer to neurodegeneration. The antioxidant response element (ARE) signaling pathway plays an important role in the amelioration of oxidative stress. The CellSensor ARE-bla HepG2 cell line (Invitrogen) can be used for analyzing the Nrf2/antioxidant response signaling pathway. Nrf2 (NF-E2-related factor 2) and Nrf1 are transcription factors that bind to AREs and activate these genes. The CellSensor ARE-bla Hep G2 cell line contains a beta-lactamase reporter gene under control of the Antioxidant Response Element (ARE) stably integrated into HepG2 cells. The activation of the report gene under culture conditions can be detected by fluorescence intensity. This cell line has been used to screen the Tox21 10K compound library to identify agonists that induce oxidative stress. The cytotoxicity of the Tox21 compound library against the ARE-bla cell line was tested in parallel by measuring the cell viability using CellTiter-Glo assay (Promega, Madison, WI) in the same wells.
Tox21 Assay Protocol Summary:
ARE-bla HepG2 cells were dispensed at 2,000 cells/5 ul/well in 1536-well white wall/solid bottom plates using a Multidrop Combi (ThermoFisher Scientific, Waltham, MA) dispenser. After the assay plates were incubated at 37C/5% CO2 for 5 hrs, 23 nL of compounds dissolved in DMSO, positive controls or DMSO only was transferred to the assay plate by a pintool work station (Kalypsys, San Diego, CA). The plates were incubated at 37C/5% CO2 for 16 hrs, followed by addition of 4 ul/well of CellTiter-Glo reagent into the assay plates using a Flying Reagent Dispenser (Aurora Discovery, San Diego, CA). After 30 min incubation at room temperature, the luminescence intensity in the assay plates was measured using a ViewLux (PerkinElmer, Shelton, CT) plate reader.
% is scaled to controls: 0 for no effect and ±100 for the full control effect.

| Compound | outcome | viability change, negative = cytotoxic |
| --- | --- | --- |
| O=c1[nH]c(=O)n([C@H]2C[C@H](O)[C@@H](CO)O2)cc1Br | inactive |  |
| CCCCCCCCCC | inactive |  |
| CCCC(C)=O | inactive |  |
| Cc1ccc(N(C)C)cc1 | inactive |  |
| O=C(O)c1cc(O)c(O)c(O)c1 | inactive |  |
| CCOC(=O)NNc1nncc2ccccc12 | inactive |  |
| CCCCCCCC(=O)OC | inactive |  |
| O=c1[nH]c(=O)n([C@H]2CCCO2)cc1F | inactive |  |
| CCc1cccc(C)c1N | inactive |  |
| CCCCCOC(C)=O | inactive |  |
| O=C(O)CC(C(=O)O)C(CC(=O)O)C(=O)O (stereo not given) | inactive |  |
| Cc1cnc(C(=O)NCCc2ccc(S(=O)(=O)NC(=O)NC3CCCCC3)cc2)cn1 |  | 10.3% |
| CC(O)COCC(C)O (stereo not given) | inactive |  |
| Cc1cc(C)c(C)cc1C | inactive |  |
| C[C@H]1C[C@@H]2[C@H]([C@@H](O)C[C@@]3(C)[C@H]2CC[C@]3(O)C(=O)CO)[C@@]2(C)C=CC(=O)C=C12 | inactive |  |
| CCC(O)OCCCOC (stereo not given) | inactive |  |
| CC[C@H](C)C(=O)O[C@H]1C[C@@H](C)C=C2C=C[C@H](C)[C@H](CC[C@@H]3C[C@@H](O)CC(=O)O3)[C@H]21 | inactive |  |
| CCCCCCOCCO | inactive |  |
| Cc1cccc(O)c1 | inactive |  |
| CCCCN(CCCC)CCCC | inactive |  |

| Compound | outcome | viability change, negative = cytotoxic |
| --- | --- | --- |
| CCCCCCCCCCCCCCO | inactive |  |
| C#C[C@]1(O)CC[C@H]2[C@@H]3CCC4=CC(=O)CC[C@@H]4[C@H]3CC[C@@]21C | inactive |  |
| O=C(O)CCCCCCCCCCC(=O)O | inactive |  |
| CCCCC(CC)COC(=O)C(C#N)=C(c1ccccc1)c1ccccc1 (stereo not given) | inactive |  |
| CCCCCCCCC/C=C/CC1CC(=O)OC1=O (stereo not given) | inactive |  |
| O=S1(=O)CC=CC1 | inactive |  |
| Nc1cc([N+](=O)[O-])ccc1O | inactive |  |
| O=C(O)c1ccccc1C(c1ccc(O)cc1)c1ccc(O)cc1 |  | -0.49% |
| C=CCNC(N)=S | inactive |  |
| CCCCCC/C(C=O)=C\c1ccccc1 | inactive |  |
| O=[N+]([O-])c1ccc(/C=C/c2ccc([N+](=O)[O-])cc2S(=O)(=O)O)c(S(=O)(=O)O)c1 | inactive |  |
| COCCCOc1ccnc(CS(=O)c2nc3ccccc3[nH]2)c1C (stereo not given) | inactive |  |
| CCN(CC)CCCC(C)Nc1ccnc2cc(Cl)ccc12 (stereo not given) |  | -7.65% [at 8.36 µM] |
| OCCOCCN1CCN(C2=Nc3ccccc3Sc3ccccc32)CC1 | inactive |  |
| CC(=O)CC(=O)Nc1ccccc1C | inactive |  |
| CC1CCC2CC1C2(C)C (stereo not given) | inactive |  |
| CC(c1cc2ccccc2s1)N(O)C(N)=O (stereo not given) | inactive |  |
| COS(C)(=O)=O | inactive |  |
| CC(=O)Nc1cccc(O)c1 | inactive |  |
| C[C@H]1C[C@H]2[C@@H]3CCC4=CC(=O)C=C[C@]4(C)[C@@]3(F)[C@@H](O)C[C@]2(C)[C@@]1(O)C(=O)CO | inactive |  |
